MBD2 DNA inh – blocks human MBD2 binding to methylated DNA | TR-FRET, MBD2 binding to methylated oligonucleotide | 370,000 compounds, 0.31% hits | AID 686964 | inhibition, % at 4.4 µM | Q9UBB5; in the data active = inhibition above about 13%
PLCg1 inh – inhibitors of human phospholipase C gamma1; AID 720700; P19174; inhibition, % at 12.2 µM; 370,000 compounds, 0.84% hits; purified PLC-gamma1, fluorogenic substrate, fluorescence
Target sequence (P19174 whole entry, looked up): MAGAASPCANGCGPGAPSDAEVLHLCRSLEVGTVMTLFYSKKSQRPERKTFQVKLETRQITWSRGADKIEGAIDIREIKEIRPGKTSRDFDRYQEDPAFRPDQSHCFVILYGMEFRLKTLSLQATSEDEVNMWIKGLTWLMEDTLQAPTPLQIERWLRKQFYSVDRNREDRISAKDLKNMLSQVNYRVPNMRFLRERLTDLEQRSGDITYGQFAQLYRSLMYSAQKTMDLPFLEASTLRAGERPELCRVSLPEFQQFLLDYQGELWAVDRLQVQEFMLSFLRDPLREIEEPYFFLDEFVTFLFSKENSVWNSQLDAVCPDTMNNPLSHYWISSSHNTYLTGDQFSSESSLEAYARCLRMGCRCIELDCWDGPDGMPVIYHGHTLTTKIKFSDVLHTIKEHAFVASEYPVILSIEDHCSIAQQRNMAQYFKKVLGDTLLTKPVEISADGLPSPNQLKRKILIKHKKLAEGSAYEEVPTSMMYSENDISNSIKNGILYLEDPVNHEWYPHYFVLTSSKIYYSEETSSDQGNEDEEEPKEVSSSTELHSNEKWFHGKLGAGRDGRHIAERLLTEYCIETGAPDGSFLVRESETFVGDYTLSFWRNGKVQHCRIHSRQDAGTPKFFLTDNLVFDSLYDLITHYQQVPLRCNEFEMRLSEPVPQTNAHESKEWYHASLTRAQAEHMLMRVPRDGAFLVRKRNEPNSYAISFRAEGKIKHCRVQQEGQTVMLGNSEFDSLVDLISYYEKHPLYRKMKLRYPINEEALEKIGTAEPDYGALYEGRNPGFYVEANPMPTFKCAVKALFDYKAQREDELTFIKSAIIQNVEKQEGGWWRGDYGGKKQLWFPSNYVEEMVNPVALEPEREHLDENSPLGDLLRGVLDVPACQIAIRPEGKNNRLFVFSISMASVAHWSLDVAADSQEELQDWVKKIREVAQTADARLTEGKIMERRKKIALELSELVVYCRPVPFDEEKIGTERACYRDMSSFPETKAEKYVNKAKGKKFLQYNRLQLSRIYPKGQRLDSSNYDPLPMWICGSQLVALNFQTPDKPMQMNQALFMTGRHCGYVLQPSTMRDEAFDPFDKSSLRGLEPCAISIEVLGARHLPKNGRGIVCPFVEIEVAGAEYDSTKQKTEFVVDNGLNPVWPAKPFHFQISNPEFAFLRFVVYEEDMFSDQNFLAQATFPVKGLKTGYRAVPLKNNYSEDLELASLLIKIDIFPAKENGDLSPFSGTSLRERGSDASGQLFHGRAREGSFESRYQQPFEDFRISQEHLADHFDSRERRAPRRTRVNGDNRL
PLCb3 inh – inhibitors of human phospholipase C beta3 | Q01970 | inhibition, % at 12.2 µM | 370,000 compounds, 0.18% hits | Purified PLC-beta3, fluorogenic substrate, fluorescence | AID 720704; in the data active = inhibition above about 11%
LEDGF integ inh – blocks HIV-1 LEDGF/p75-dependent DNA integration; TR-FRET IN-LEDGF/p75 DNA integration, Eu/Cy5; inhibition, % at 3.7 µM; 370,000 compounds, 0.64% hits;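 active = inhibition above the screen-wide mean plus 3 SD, cut at about 13% in these data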;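 note: signal is the Cy5 over europium emission ratio at 671 and 618 nm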
UHRF1 MBD2 ctr – UHRF1 methyl-DNA binding inhibition; 370,000 compounds, 0.75% hits; UHRF1 binding to methylated oligo, TR-FRET; Q96T88; inhibition, % at 4.4 µM; in the data active = inhibition above about 21%;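 note: UHRF1 SRA domain binding a hemimethylated CpG hairpin DNA probe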
PLCg1 ctr – counter-screen for PLC-beta3 inhibitors: inhibitors of human PLC-gamma1. purified PLC-gamma1, fluorogenic substrate, fluorescence. 3,300 compounds, 3.1% hits. inhibition, % at 12.3 µM. shares compounds with PLCg1 inh. AID 743258
PLCb3 confirm – confirmation of human PLC-beta3 inhibitors; shares compounds with PLCg1 inh; purified PLC-beta3, fluorogenic substrate fluorescence; inhibition, % at 12.3 µM; 3,300 compounds, 1% hits; in the data active = inhibition above about 11%
Each line names hits and unclear results; the compound was inactive in the other large screens (follow-up assays come after a bar, where shown). In the library only some 2.4% were active in any assay of this set; here they are far more common. Cut-off read from the data, not from the text of the source, unless noted: active = inhibition above about 9.5%; inactive = the rest.

FC(F)(F)c1cccc(N2CCN(C(=S)Nc3nccc4ccccc34)CC2)c1	none
Cc1nnc(C)n1N=Cc1ccc(Cl)c([N+](=O)[O-])c1	none
COc1ccc(S(=O)(=O)Nc2ccc(C)cc2)cc1N(C)S(=O)(=O)c1ccc(Cl)cc1	PLCg1 inh 11 | PLCg1 ctr inactive | PLCb3 confirm inactive
CC(C)(C)NCc1ccccc1OCc1cccs1	PLCg1 inh 13, PLCb3 inh 11 | PLCg1 ctr inactive | PLCb3 confirm inactive
CN(CCOC(=O)c1cccs1)C1CN(Cc2cn(Cc3ccccc3Cl)nn2)S(=O)(=O)C1 (stereo not drawn)	none
CC(NC(=O)c1ccc(F)cc1)c1ccc2c(c1)CCCC2 (stereo not drawn)	PLCg1 inh 13.1, PLCb3 inh 13.6 | PLCg1 ctr inactive | PLCb3 confirm inactive
OCC1(Cc2cccc(Cl)c2)CCCN(Cc2sc(N3CCCC3)nc2Cl)C1 (stereo not drawn)	PLCg1 inh 13 | PLCg1 ctr inactive | PLCb3 confirm inactive
COC(=O)C1=C(C)N(Cc2cccc(C(F)(F)F)c2)C(=NCc2ccc(OC)cc2)NC1c1cccc(F)c1 (stereo not drawn)	none
NS(=O)(=O)c1ccc(CCNC(=O)C2CCCCN2S(=O)(=O)c2ccccc2)cc1 (stereo not drawn)	PLCg1 inh 13 | PLCg1 ctr inactive | PLCb3 confirm inactive
O=C(CSc1nnc(-c2ccccc2)n1-c1ccccc1)NN=C/C=C\c1ccccc1[N+](=O)[O-]	none
COc1ccc(-c2cnc3c(NC=O)cc(-c4cc(OC)c(OC)c(OC)c4)cn23)cc1OC	none
C[C@H]1CN([C@@H](C)CO)S(=O)(=O)c2ccc(C#CC3CC3)cc2O[C@H]1CN(C)C(=O)c1cccnc1	none
O=S(=O)(c1ccccc1)c1cnn(-c2ccccc2)c1-c1ccc(Cl)cc1	PLCb3 inh 20 | PLCg1 ctr inactive | PLCb3 confirm 17
Cc1onc(-c2ccc(Cl)cc2)c1-c1ccn(S(=O)(=O)c2ccccc2Cl)n1	none
Cc1cc(NC(=O)CSc2nnc(-c3cccs3)n2N)no1	PLCg1 inh 9.9 | PLCg1 ctr inactive | PLCb3 confirm inactive
O=C(Nc1cccc(S(=O)(=O)c2cccc(NC(=O)c3ccco3)c2)c1)c1ccco1	PLCg1 inh 14.9 | PLCg1 ctr inactive | PLCb3 confirm inactive
CC(=O)NC12CC3CC(C1)CC(C(=O)N(C)Cc1cccc(Cl)c1Cl)(C3)C2	PLCg1 inh 13 | PLCg1 ctr inactive | PLCb3 confirm inactive
COC(=O)[C@H]1C[C@@]2(C)c3ccccc3N(C(=O)OC(C)(C)C)[C@H]2N1C(=O)OC(C)(C)C	none
Cc1ccc(-c2nc3c(c(=O)[nH]c(=O)n3Cc3ccccc3)n2Cc2ccccc2)o1	none
CCOC(=O)CC[C@@H]1CC[C@]2(CCCN(C(=O)c3cccnc3)C2)O1	none
O=C(O)c1ccccc1/C=N/NC(=S)NC1CCCCC1	PLCg1 inh 11 | PLCg1 ctr inactive | PLCb3 confirm inactive
CCOc1ccc(NC(=O)c2cccc(NC(=O)c3ccccc3)c2)cc1	PLCg1 inh 11 | PLCg1 ctr inactive | PLCb3 confirm inactive
NCCCC[C@@H](C(=O)N1CCNCC1)n1cc([C@@H](N)CO)nn1	PLCb3 inh 12 | PLCg1 ctr inactive | PLCb3 confirm inactive
CCOC(=O)N1CCN(C(=O)C[C@@H]2C[C@@]3(C(=O)OCC)CCC=C3N(Cc3ccc4c(c3)OCO4)C2=O)CC1	PLCg1 inh 9.7 | PLCg1 ctr inactive | PLCb3 confirm inactive
COc1cc2c(cc1NC(=O)CSc1nnc(-c3ccccc3F)n1-c1ccc(C)cc1)oc1ccccc12	none
Cc1ccc(CN2CCN(Cc3cccc4c3OCO4)CC2CCO)cc1 (stereo not drawn)	PLCb3 inh 15 | PLCg1 ctr inactive | PLCb3 confirm inactive
CCCC#Cc1ccc(CC[C@H]2O[C@H]3CC[C@H](CO)O[C@H]3C[C@H]2NC(=O)CN2CCOCC2)cc1	none
CC(C)C[C@H]1CN=C(Nc2ccccc2)N1CCC1CCCCC1	none
CCN(CC)C(=O)c1cc2c(=O)n3ccccc3nc2s1	none
O=C(Nc1ccccc1N1CCN(C(=O)c2ccc(Cl)cc2)CC1)c1cccc(F)c1	PLCg1 inh 12 | PLCg1 ctr inactive | PLCb3 confirm inactive

From PubChem BioAssay
